# Measured values from PubChem BioAssay (EPA / NIEHS).
# Inconclusive results are not listed. Calls of active or inactive are those of the source. The calls were made as follows: active = hit-call score of the fitted dose curve at least 0.9, where 1 is the maximum; inconclusive = response in the unintended direction; inactive = score below 0.9.
# Test system: not listed separately
# Assay: TOX21_p53_BLA_p4_viability: Viability Assessment in the Tox21 HCT-116 p53 Agonism Beta-lactamase Assay, Phase 4 (AID 2283597);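 also: hits lower the luminescence signal meaning cytotoxicity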
# Procedure, shortened: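 Viability is taken as cellular ATP: after 16 h compound exposure of HCT116 cells and a 2 h room-temperature CCF4-AM substrate step, CellTiter-Glo reagent is added and luminescence is measured 30 min later.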
Structure (SMILES),outcome,AC50
COC(=O)CCCCCCCC(=O)OC,inactive,
CC(=O)N[C@@H](CCC(N)=O)C(=O)O,inactive,
CCCCCCCCCCCCCCCCN,inactive,
Fc1ccc([C@@H]2CCNC[C@H]2COc2ccc3c(c2)OCO3)cc1,,37.4 µM (active)
CC1CS(=O)(=O)CCN1N=Cc1ccc([N+](=O)[O-])o1 (centres undefined),inactive,
O=C(Cl)c1ccc(F)c(Cl)c1,inactive,
CCCCCC(=Cc1ccccc1)CO,inactive,
O=C(Cn1cnnn1)N[C@@H]1C(=O)N2C(C(=O)O)=C(CSc3nncs3)CS[C@H]12,inactive,
CCNC(=O)C(C)OC(=O)Nc1ccccc1 (centres undefined),inactive,
COc1ccc(S(=O)(=O)N2c3ccc(Cl)cc3[C@@](O)(c3ccccc3Cl)[C@H]2C(=O)N2CCC[C@@H]2C(N)=O)cc1OC,inactive,
Cc1ccc(O)c([N+](=O)[O-])c1,inactive,
CC=C(C)C(=O)OCCC(C)CCC=C(C)C (centres undefined),inactive,
CN(C(=O)c1c(O)c2ccccc2n(C)c1=O)c1ccccc1,inactive,
CC1(C)C(\C=C/C=C\C=C/C=C2/N(CCCCS(=O)(=O)O)c3ccc4ccccc4c3C2(C)C)=[N+](CCCCS(=O)(=O)[O-])c2ccc3ccccc3c21,inactive,
CCCCCCCCCCCCCCC(=O)NC(CO)CCCCCCCCCCCCCC (centres undefined),inactive,
CN(C(=O)C(Cl)Cl)c1ccc(OC(=O)c2ccco2)cc1,inactive,
CCCCN(CCCC)C(=S)SSC(=S)N(CCCC)CCCC,inactive,

# Molecular target: Cellular tumor antigen p53 (Homo sapiens) (UniProt P04637)
# Assay: TOX21_p53_BLA_p5_ratio: Tox21 HCT-116 p53 Agonism Beta-lactamase Assay, Ratio, Phase 5 (AID 2283599)
# Procedure, shortened: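 HCT-116 p53-bla cells (4000/well) plated 5 h, dosed with compound (217-fold DMSO dilution) for 16 h at 37 C; CCF4-AM substrate 2 h at room temperature. Activity is the 460/530 nm emission ratio (405 nm excitation), fitted in gain-of-signal direction versus DMSO.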
# Chain of Cellular tumor antigen p53 (Homo sapiens) (P04637 whole entry, looked up): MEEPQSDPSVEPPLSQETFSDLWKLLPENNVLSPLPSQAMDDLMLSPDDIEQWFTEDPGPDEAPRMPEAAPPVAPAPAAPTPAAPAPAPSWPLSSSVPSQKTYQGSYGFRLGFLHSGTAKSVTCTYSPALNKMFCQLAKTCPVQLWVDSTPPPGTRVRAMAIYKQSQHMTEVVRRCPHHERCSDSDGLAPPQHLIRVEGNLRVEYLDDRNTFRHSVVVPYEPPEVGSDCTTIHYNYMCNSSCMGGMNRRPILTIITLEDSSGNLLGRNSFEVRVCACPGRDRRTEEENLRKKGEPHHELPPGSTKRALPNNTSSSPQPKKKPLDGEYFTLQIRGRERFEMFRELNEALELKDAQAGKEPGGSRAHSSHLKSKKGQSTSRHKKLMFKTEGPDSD
row,Structure (SMILES),outcome
1,COC(=O)CCCCCCCC(=O)OC,inactive
2,CC(=O)N[C@@H](CCC(N)=O)C(=O)O,inactive
3,CCCCCCCCCCCCCCCCN,inactive
4,Fc1ccc([C@@H]2CCNC[C@H]2COc2ccc3c(c2)OCO3)cc1,inactive
5,CC1CS(=O)(=O)CCN1N=Cc1ccc([N+](=O)[O-])o1 (centres undefined),inactive
6,CCCCCC(=Cc1ccccc1)CO,inactive
7,CC1=C(/C=C/C(C)=C\C=C\C(C)=C\C(=O)O)C(C)(C)CCC1,inactive
8,O=C(Cn1cnnn1)N[C@@H]1C(=O)N2C(C(=O)O)=C(CSc3nncs3)CS[C@H]12,inactive
9,COc1ccc(S(=O)(=O)N2c3ccc(Cl)cc3[C@@](O)(c3ccccc3Cl)[C@H]2C(=O)N2CCC[C@@H]2C(N)=O)cc1OC,inactive
10,CN(C(=O)c1c(O)c2ccccc2n(C)c1=O)c1ccccc1,inactive
11,CC1(C)C(\C=C/C=C\C=C/C=C2/N(CCCCS(=O)(=O)O)c3ccc4ccccc4c3C2(C)C)=[N+](CCCCS(=O)(=O)[O-])c2ccc3ccccc3c21,inactive
12,CCCCN(CCCC)C(=S)SSC(=S)N(CCCC)CCCC,inactive
13,CCC(C)c1cc(C(C)(C)C)c(O)c(C(C)(C)C)c1 (centres undefined),inactive

# Test system: not listed separately
# Assay: TOX21_p53_BLA_p5_viability: Viability Assessment in the Tox21 HCT-116 p53 Agonism Beta-lactamase Assay, Phase 5 (AID 2283600)
# Procedure, shortened: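 Viability is taken from cellular ATP content, measured by luciferase luminescence in the same wells after the beta-lactamase ratio read. Cells are seeded at 4000 per well and exposed to DMSO-dissolved compounds, diluted 217-fold, for 16 h.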
row,Structure (SMILES),outcome
1,COC(=O)CCCCCCCC(=O)OC,inactive
2,CCCC1C(=O)N2C(N(C)C)=Nc3ccc(C)cc3N2C1=O (centres undefined),inactive
3,CC(=O)N[C@@H](CCC(N)=O)C(=O)O,inactive
4,CCCCCCCCCCCCCCCCN,inactive
5,CCN(C=O)CC,inactive
6,Fc1ccc([C@@H]2CCNC[C@H]2COc2ccc3c(c2)OCO3)cc1,inactive
7,CC1CS(=O)(=O)CCN1N=Cc1ccc([N+](=O)[O-])o1 (centres undefined),inactive
8,CCCCCC(=Cc1ccccc1)CO,inactive
9,CCC(C)(CCC(C)C)C(=O)[O][Sn]([CH3])([CH3])[O]C(=O)C(C)(CC)CCC(C)C (centres undefined),inactive
10,O=C(Cn1cnnn1)N[C@@H]1C(=O)N2C(C(=O)O)=C(CSc3nncs3)CS[C@H]12,inactive
11,NC(N)=NCC1COC2(CCCCC2)O1 (centres undefined),inactive
12,O=c1[nH]c(=O)n([C@H]2C[C@H](O)[C@@H](CO)O2)cc1/C=C/Br,inactive
13,Cc1c(NC(C)C)c(=O)n(-c2ccccc2)n1C,inactive
14,NCCN1CCOCC1,inactive
15,CN(C(=O)c1c(O)c2ccccc2n(C)c1=O)c1ccccc1,inactive
16,CC1(C)C(\C=C/C=C\C=C/C=C2/N(CCCCS(=O)(=O)O)c3ccc4ccccc4c3C2(C)C)=[N+](CCCCS(=O)(=O)[O-])c2ccc3ccccc3c21,inactive
17,COC(c1ccccc1)(c1ccccc1)[C@H](Oc1nc(C)cc(C)n1)C(=O)O,inactive
18,Clc1cc(Cl)c(Cl)nc1Cl,inactive
19,COc1c(N2CCNC(C)C2)c(F)cc2c(=O)c(C(=O)O)cn(C3CC3)c12 (centres undefined),inactive
20,CCCCN(CCCC)C(=S)SSC(=S)N(CCCC)CCCC,inactive
21,COC(=O)CCC[N+](C)(C)C,inactive
22,CCCCCCC(=O)O[C@H]1CC[C@H]2[C@@H]3CCc4cc(O)ccc4[C@H]3CC[C@]12C,inactive
23,CSc1cnccn1,inactive

# Molecular target: Cellular tumor antigen p53 (Homo sapiens) (UniProt P04637)
# Assay: TOX21_p53_BLA_p4_ratio: Tox21 HCT-116 p53 Agonism Beta-lactamase Assay, Ratio, Phase 4 (AID 2283601)
# Procedure, shortened: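 HCT-116 p53 beta-lactamase reporter cells (4000/well) preincubated 5 h, then compound (217-fold dilution of DMSO stock) for 16 h at 37C. CCF4-AM substrate added 2 h at room temperature; 460/530 nm emission ratio fitted upward versus DMSO.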
row,Structure (SMILES),outcome
1,Fc1ccc([C@@H]2CCNC[C@H]2COc2ccc3c(c2)OCO3)cc1,inactive
2,C/C=C(\C)C=O,inactive
3,CCS(=O)(=O)CCn1c([N+](=O)[O-])cnc1C,inactive
4,O=C(O)C1CCCN1 (centres undefined),inactive
5,CC1=C(/C=C/C(C)=C\C=C\C(C)=C\C(=O)O)C(C)(C)CCC1,inactive
6,NC(N)=NCC1COC2(CCCCC2)O1 (centres undefined),inactive
7,O=c1[nH]c(=O)n([C@H]2C[C@H](O)[C@@H](CO)O2)cc1/C=C/Br,inactive
8,Cc1c(NC(C)C)c(=O)n(-c2ccccc2)n1C,inactive
9,NCCN1CCOCC1,inactive
10,C[C@H](CCCC(C)(C)O)[C@H]1CC[C@H]2[C@@H]3CC=C4C[C@@H](O)CC[C@]4(C)[C@H]3CC[C@]12C,inactive
11,CN(C(=O)c1c(O)c2ccccc2n(C)c1=O)c1ccccc1,inactive
12,CC(C)NCC(O)COc1cccc2[nH]ccc12 (centres undefined),inactive
13,CC1(C)C(\C=C/C=C\C=C/C=C2/N(CCCCS(=O)(=O)O)c3ccc4ccccc4c3C2(C)C)=[N+](CCCCS(=O)(=O)[O-])c2ccc3ccccc3c21,inactive
14,N#CC1(O)CCCCC1,inactive
15,CC[C@@H](C)[C@H](N)C(=O)O,inactive
16,COC(c1ccccc1)(c1ccccc1)[C@H](Oc1nc(C)cc(C)n1)C(=O)O,inactive
17,C=CCn1c(=O)n([C@@H]2O[C@H](CO)[C@@H](O)[C@H]2O)c2nc(N)[nH]c(=O)c21,inactive
18,Clc1cc(Cl)c(Cl)nc1Cl,inactive
19,COc1c(N2CCNC(C)C2)c(F)cc2c(=O)c(C(=O)O)cn(C3CC3)c12 (centres undefined),inactive
20,CCCCCCC(=O)O[C@H]1CC[C@H]2[C@@H]3CCc4cc(O)ccc4[C@H]3CC[C@]12C,inactive
21,CSc1cnccn1,inactive
